Data on five molecules can be found in PubChem BioAssay.

Assay [1] in a line: compounds binding Alexa647 anti-His antibody – biochemical, small-molecule microarray, 635 nm fluorescence, artefact control for SMM control protein annotation, primary screen (AID 1128).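 Note: score merges feature fluorescence with signal-to-noise for each printed compound spot.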 As to conditions: higher = more signal.
In assay [2] the test system is Human papillomavirus type 1a E7 protein (residues 1-88). The assay is described as follows: HPV1a E7 small-molecule binders, primary screen, biochemical, small-molecule microarray, residues 1-88, 635 nm (AID 1129). As to conditions: small-molecule microarray binding, fluorescence 635 nm; higher = more signal.
For assay [3], the target named is Focal adhesion kinase 1 (Homo sapiens) (UniProt Q05397). The assay is described as follows: PTK2 protein binding on printed compound slides – biochemical, small-molecule microarray, 635/667 nm fluorescence, BSA, DTT, primary screen (AID 1130).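 Note: composite of spot emission at 667 nm and signal to noise over triplicate slides.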 As to conditions: 635 nm fluorescence, higher = more signal.
The subject of assay [4] is Fibrinogen (Alexa647-labelled). The assay is described as follows: Alexa647-fibrinogen binding to printed small molecules – biochemical, small-molecule microarray, 635/667 nm fluorescence, artefact control for SMM control-protein annotation, profiling panel (AID 1131).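 Note: z-score merges 667 nm fluorescence with per-spot signal-to-noise over triplicate slides.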 As to conditions: fibrinogen-A647 binding fluorescence, higher = more signal.
In assay [5] the target is Follistatin (Homo sapiens) (UniProt P19883). The assay is described as follows: FST protein binding to printed compounds – biochemical, small-molecule microarray, 635/667 nm fluorescence, primary screen (AID 1132). As to conditions: 635 nm fluorescence, higher = more signal.
In assay [6] the target is Fibroblast growth factor 2 (Homo sapiens) (UniProt P09038). The assay is described as follows: basic fibroblast growth factor binding to printed compounds – biochemical, small-molecule microarray, 635/667 nm fluorescence, primary screen (AID 1133). As to conditions: FGF2, fluorescence 635/667, higher = more signal.
Assay [7] in a line: JC-1 mitochondrial potential readout, lung cancer cells – cell-based, A549, JC-1 fluorescence, basal, 24 h, 100 nL, profiling panel (AID 1138).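 Note: A549 lung adenocarcinoma cells under basal conditions with no added stimulus; test concentration not given here.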 As to conditions: higher = more signal.
In assay [8] the test system is Lefty1. Nature of the assay: Lefty1 protein binding to printed compounds – biochemical, small-molecule microarray, 635/667 nm fluorescence, primary screen (AID 1139). Particulars: fluorescence 635/667, higher = more signal.
Assay [9] relates to wheat germ agglutinin (Triticum aestivum), Alexa647-labelled. The assay is described as follows: Alexa647-WGA lectin binding to printed small molecules – biochemical, small-molecule microarray, 635/667 nm fluorescence, artefact control for SMM control-protein annotation, profiling panel (AID 1140).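 Note: score merges 667 nm feature emission with signal to noise over triplicate slides.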 As to conditions: WGA-A647 binding, 635 nm fluorescence, higher = more signal.
For assay [10], the target named is Luciferin 4-monooxygenase (Photinus pyralis) (UniProt P08659). Nature of the assay: inhibition of purified Photinus pyralis luciferase – biochemical, luminescence, purified enzyme, 2006 set, primary screen (AID 1141).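 Note: cell-free assay with purified firefly luciferase at 100 ng per well in PBS; test concentration not given here.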 As to conditions: purified firefly luciferase, SteadyGlo luminescence, 30 min; higher = more signal, called active from +8 up or from −8 down.
For assay [11], the system named is Wnt5a (protein binding on small-molecule microarray). Nature of the assay: small molecules binding Wnt5a protein – biophysical, small-molecule microarray, 635/667 nm fluorescence, primary screen (AID 1142).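 Note: fluorescence read at 667 nm with signal to noise per printed feature.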 Particulars: 635 nm fluorescence, higher = more signal.
A short description of assay [12]: ATP-based viability of Huh7 replicon cells – cell-based, CellTiter-Glo luminescence, basal, 48 h, cytotoxicity control for HCV replication inhibitor project, primary screen (AID 1143).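 Note: Huh7 hepatoma cells carrying a hepatitis C replication reporter with no stimulus; test concentration not given here.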 As to conditions: higher = more signal, called active from +8 up or from −8 down.
Assay [13] is described as follows: Pseudomonas biofilm growth suppression – PAO1 strain, BacTiter-Glo luminescence, LB-PBS, primary screen (AID 1144). As to conditions: P. aeruginosa PAO1 biofilm, 12 h, higher = more signal.
A short description of assay [14]: basal CRE-LacZ reporter activity in PC12 – cell-based, unstimulated, primary screen (AID 1145). As to conditions: no forskolin, luminescence, 4.5 h, higher = more signal, called active from +8 up or from −8 down.
Assay [15] can be described thus: forskolin-driven CRE-LacZ activity in PC12 – cell-based, CRE-LacZ reporter, forskolin-stimulated, primary screen (AID 1146).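 Note: PC12 cells with 6xCRE LacZ reporter stimulated by forskolin 10 µM; beta-galactosidase reporter signal reflecting CREB driven transcription.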 As to conditions: luminescence, 4.5 h, higher = more signal, called active from +8 up or from −8 down.
Assay [16] concerns the target Streptavidin (Streptomyces avidinii) (UniProt P22629). The assay is described as follows: compounds binding control protein streptavidin – biophysical, small-molecule microarray, 635/667 nm fluorescence, artefact control for SMM compound annotation, primary screen (AID 1147).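 Note: signal reflects streptavidin binding to arrayed compounds as a control protein.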 As to conditions: higher = more signal.
A short description of assay [17]: probe aInhba binding on compound microarray – biochemical, small-molecule microarray, 635/667 nm fluorescence, primary screen (AID 1148).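 Note: score merges 667nm spot fluorescence with signal-to-noise for antibody binding to printed compounds.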 Particulars: higher = more signal.
Assay [18] deals with Torsin-1A (Homo sapiens) (UniProt O14656). The assay is described as follows: TOR1A wild-type binding on microarray – cell lysate, small-molecule microarray, lysate, 635/667 nm, primary screen (AID 1149). As to conditions: COS7 hTOR1A-WT lysate, 635 nm fluorescence, higher = more signal.
For assay [19] the target is unchanged. Nature of the assay: torsin A mutant lysate binding on microarrays – cell lysate, small-molecule microarray, COS7 lysate, 635/667 nm fluorescence, primary screen (AID 1150).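 Note: score pools 667 nm emission and signal to noise measuring lysate protein binding.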 As to conditions: COS7 hTOR1A mutant lysate, 635 nm fluorescence, higher = more signal.
The subject of assay [20] is Sonic hedgehog protein (Shh). Nature of the assay: Sonic hedgehog microarray binding compounds – biochemical, small-molecule microarray, 635/667 nm fluorescence, primary screen (AID 1151).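 Note: Shh protein binding to compounds spotted on small-molecule microarray slides; score combines spot fluorescence intensity with signal-to-noise across triplicate slides.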 Particulars: 635 nm fluorescence, higher = more signal.

Activity calls are given as the source filed them. Unless noted, the rule behind the calls is not given here.

Chain of Torsin-1A (Homo sapiens) (O14656 whole entry, looked up): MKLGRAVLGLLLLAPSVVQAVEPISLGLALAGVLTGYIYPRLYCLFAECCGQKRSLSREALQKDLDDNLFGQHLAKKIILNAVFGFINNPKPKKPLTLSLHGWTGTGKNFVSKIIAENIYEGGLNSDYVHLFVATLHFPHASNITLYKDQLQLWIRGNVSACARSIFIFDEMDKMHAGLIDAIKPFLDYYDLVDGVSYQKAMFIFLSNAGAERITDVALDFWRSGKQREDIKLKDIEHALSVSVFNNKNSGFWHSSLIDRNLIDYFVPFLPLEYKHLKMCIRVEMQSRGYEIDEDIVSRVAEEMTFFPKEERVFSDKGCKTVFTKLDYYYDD
Chain of Follistatin (Homo sapiens) (P19883 whole entry, looked up): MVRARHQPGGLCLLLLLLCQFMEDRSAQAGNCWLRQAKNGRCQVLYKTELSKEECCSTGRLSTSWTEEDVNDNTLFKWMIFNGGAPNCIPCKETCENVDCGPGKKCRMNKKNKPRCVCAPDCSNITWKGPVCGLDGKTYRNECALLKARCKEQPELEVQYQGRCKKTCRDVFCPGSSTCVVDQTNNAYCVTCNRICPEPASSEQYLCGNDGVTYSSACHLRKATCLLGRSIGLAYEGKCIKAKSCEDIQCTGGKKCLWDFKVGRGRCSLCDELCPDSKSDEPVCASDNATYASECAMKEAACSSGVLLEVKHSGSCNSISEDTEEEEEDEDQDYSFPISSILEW
Chain of Fibroblast growth factor 2 (Homo sapiens) (P09038 whole entry, looked up): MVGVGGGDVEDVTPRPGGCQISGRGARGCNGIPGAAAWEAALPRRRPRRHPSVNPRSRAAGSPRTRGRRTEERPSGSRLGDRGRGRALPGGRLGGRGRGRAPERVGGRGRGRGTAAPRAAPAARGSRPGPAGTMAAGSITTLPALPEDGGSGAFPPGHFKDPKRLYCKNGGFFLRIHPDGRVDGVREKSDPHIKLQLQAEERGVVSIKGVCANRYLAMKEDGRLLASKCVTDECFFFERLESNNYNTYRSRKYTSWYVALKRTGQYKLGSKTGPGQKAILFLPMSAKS
Chain of Streptavidin (Streptomyces avidinii) (P22629 whole entry, looked up): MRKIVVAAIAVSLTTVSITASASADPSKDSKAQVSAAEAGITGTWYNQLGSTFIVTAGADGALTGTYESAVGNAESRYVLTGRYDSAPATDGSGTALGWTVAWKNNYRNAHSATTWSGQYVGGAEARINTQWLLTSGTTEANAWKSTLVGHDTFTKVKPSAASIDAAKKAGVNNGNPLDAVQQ
Chain of Focal adhesion kinase 1 (Homo sapiens) (Q05397 whole entry, looked up): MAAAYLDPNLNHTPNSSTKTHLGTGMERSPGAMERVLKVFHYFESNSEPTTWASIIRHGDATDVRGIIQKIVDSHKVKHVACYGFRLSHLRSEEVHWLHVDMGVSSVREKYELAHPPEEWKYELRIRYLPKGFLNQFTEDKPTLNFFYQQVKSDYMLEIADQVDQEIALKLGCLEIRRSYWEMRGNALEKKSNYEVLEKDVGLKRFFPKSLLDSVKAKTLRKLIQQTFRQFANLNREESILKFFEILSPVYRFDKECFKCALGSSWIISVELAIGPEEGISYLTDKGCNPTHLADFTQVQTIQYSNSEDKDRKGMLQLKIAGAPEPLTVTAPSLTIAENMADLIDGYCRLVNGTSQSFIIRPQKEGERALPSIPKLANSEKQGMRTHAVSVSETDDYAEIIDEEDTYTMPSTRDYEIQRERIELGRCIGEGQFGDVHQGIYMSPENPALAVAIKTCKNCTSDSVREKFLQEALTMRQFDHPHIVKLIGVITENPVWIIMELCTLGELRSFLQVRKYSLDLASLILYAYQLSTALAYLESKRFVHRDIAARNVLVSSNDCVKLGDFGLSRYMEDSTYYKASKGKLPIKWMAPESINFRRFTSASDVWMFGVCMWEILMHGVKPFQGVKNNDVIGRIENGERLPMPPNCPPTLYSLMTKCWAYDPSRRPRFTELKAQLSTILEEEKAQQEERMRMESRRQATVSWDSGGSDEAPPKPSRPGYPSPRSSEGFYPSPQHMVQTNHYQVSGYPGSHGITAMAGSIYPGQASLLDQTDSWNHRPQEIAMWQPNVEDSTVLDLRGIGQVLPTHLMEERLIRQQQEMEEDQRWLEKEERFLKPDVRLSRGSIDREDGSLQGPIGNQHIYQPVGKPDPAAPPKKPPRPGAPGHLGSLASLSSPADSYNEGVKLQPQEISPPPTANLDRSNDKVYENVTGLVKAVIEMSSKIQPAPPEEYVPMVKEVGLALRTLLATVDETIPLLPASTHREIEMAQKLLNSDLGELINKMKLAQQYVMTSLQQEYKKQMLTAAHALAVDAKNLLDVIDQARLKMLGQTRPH
Chain of Luciferin 4-monooxygenase (Photinus pyralis) (P08659 whole entry, looked up): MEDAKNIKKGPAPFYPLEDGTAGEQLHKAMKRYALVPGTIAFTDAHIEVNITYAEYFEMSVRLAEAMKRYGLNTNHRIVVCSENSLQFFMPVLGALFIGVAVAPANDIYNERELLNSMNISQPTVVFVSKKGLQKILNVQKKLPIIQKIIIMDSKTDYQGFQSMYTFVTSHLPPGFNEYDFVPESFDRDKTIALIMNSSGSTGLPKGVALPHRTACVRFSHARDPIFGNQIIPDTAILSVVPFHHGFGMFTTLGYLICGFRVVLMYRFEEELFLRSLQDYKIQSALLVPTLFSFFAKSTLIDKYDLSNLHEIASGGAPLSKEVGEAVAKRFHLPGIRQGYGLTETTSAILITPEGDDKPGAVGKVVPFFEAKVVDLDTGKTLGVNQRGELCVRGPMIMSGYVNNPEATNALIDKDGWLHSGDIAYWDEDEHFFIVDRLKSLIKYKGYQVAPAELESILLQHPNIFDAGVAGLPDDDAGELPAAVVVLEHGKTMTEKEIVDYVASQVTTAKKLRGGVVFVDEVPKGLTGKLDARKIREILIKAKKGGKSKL

`COC(=O)[C@@]1(Cc2ccc(OC)cc2)[C@H]2c3cc(C(=O)N(C)C)n(Cc4ccc(C)c(F)c4F)c3C[C@H]2CN1C(=O)c1ccccc1`: the composite z-score is 0.158 in [1]; 0.713 in [2]; 0.0211 in [3]; 0.746 in [4]; -0.266 in assay [5]; -0.869 in assay [6]. Moreover, the composite z-score in assay [8] is -0.826; in assay [9], 0.546; in assay [11], 0.109; in assay [16], 0.569; in assay [17], 0.0179; in assay [18], -0.124. In addition, the results for the composite z-score in assay [19] and in assay [20] were -0.0724 and -1.09, respectively. Further, the z-score in [7] was 0.0287; in [10], 2.24 (inactive); in assay [12] it was -1.49 (inactive); in assay [13] it was -0.763 (inactive); in assay [14], 1.53 (inactive); in assay [15] it was 1.24 (inactive).
Regarding `CC1CC/C=C\[C@H]2OC34C=CCN(Cn5nnc6ccccc65)C(=O)[C@H]3N(C(C)CO)C(=O)[C@@H]4C2C(=O)O1` (stereo not given in full), the composite z-score in assay [1] is 0.52; in assay [2], -1.01; in assay [3], -0.305; in [4], -0.559; in assay [5], -0.491; in assay [6], -1.01. For the same molecule, the composite z-score in assay [8] was -0.328; in [9] it was -0.462; in assay [11], -0.501; in assay [16] it was -0.465; in assay [17], -0.0675; in assay [18] it was -0.276. Further, the values for the composite z-score in [19] and in assay [20] were -1 and -0.362, respectively. In addition, the z-score in assay [7] was 0.417; in [10], -0.223 (inactive); in [12], 0.349 (inactive); in assay [13] it was -0.182 (inactive); in assay [14], -1.03 (inactive); in assay [15], -0.542 (inactive).
Take `N#Cc1ccc(NN2C(C(O)CCc3ccccc3)C=CC3C(=O)N(c4ccccc4)C(=O)C32)cc1` (stereo not given): the composite z-score in assay [1] is 1.31; in [2], 1.08; in assay [3], 0.945; in [4], 0.846; in assay [5], 0.353; in [6], -0.431. The composite z-score in [8] is -0.85; in assay [9] it was 1.34; in assay [11], 0.135; in assay [16] it was 0.79; in assay [17], 0.194; in assay [18], -0.0047. The composite z-score in assay [19] was 0.985; in [20] it was -0.0548. The z-score in assay [7] was -0.3; in [10] it was -0.98 (inactive); in [12], -0.843 (inactive); in assay [13], -1.07 (inactive); in assay [14] it was -0.905 (inactive); in assay [15] it was -0.259 (inactive).
With `COC(=O)[C@H]1[C@@H]2COc3ccccc3[C@H]2N[C@H]1C(=O)OC`, the composite z-score in assay [1] is -0.0432; in assay [2], 0.0902; in assay [3] it was 0.404; in assay [4], 0.428; in [5], 0.214; in [6] it was 0.446. Further, the composite z-score was 0.171 in assay [8]; 0.274 in assay [9]; -0.0215 in assay [11]; -0.142 in [16]; -0.118 in assay [17]; 0.425 in [18]. Also, the composite z-score in [19] turned out to be 0.775; in [20], 0.264. For the same molecule, the z-score in [7] is 0.603; in [10], -1.37 (inactive); in assay [12] it was 0.508 (inactive); in [13] it was -0.411 (inactive); in assay [14] it was 2.13 (inactive); in [15], -0.827 (inactive).
For `Cc1cc(C)c(C(O)C2C=CC3C(=O)N(C)C(=O)C3N2N2CCCCC2)c(C)c1` (stereo not given), the composite z-score in assay [1] was 2.16; in [2] it was 1.18; in [3] it was -0.193; in assay [4], 0.985; in [5], 1.28; in assay [6], 0.994. Besides, the composite z-score in assay [8] is -0.0675; in assay [9] it was 0.799; in assay [11] it was 0.423; in assay [16] it was 1.4; in assay [17] it was 0.233; in [18] it was 0.0592. The composite z-score in assay [19] was 0.251; in assay [20] it was 0.375. Moreover, the z-score was 0.85 in assay [7]; 0.915 (inactive) in assay [10]; 1.09 (inactive) in assay [12]; -0.276 (inactive) in [13]; -0.14 (inactive) in assay [14]; 0.56 (inactive) in assay [15].
